Measured values from PubChem BioAssay (NCATS).
Records with an inconclusive call do not appear. A call without a number means that no potency is given here. A number with no mark means an inactive call. Activity calls are given as the source filed them. Unless noted, the call rests on the fitted dose curve; in most records, active means well fitted curve in the direction sought with a large enough effect; inconclusive means small, poorly fitted or top-dose-only effect, or another doubt; inactive means no such curve, though single readings can be large; an effect the other way counts as inactive or inconclusive. Where a SMILES comes first, the peptide text is derived from it. [ ]: non-standard residue; d: D form. pGlu = O=C1CC[C@@H](C(=O)O)N1

Key:
[1] = qHTS to identify inhibitors of the type 1 interferon - major histocompatibility complex class I in skeletal muscle: primary screen against the NCATS Pharmaceutical Collection (AID 1347407);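 further: luminescence of HiBiT knocked into endogenous HLA-B as interferon-induced MHC class I level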; further: potency means the concentration at half of the fitted maximal effect
How it was run: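 Luminescence from HiBiT-tagged endogenous HLA-B*08:01 served as the read-out of IFN-beta-induced MHC class I in CRISPR-engineered C25cl48 myoblasts. Cells received 4 ng/ml IFN-beta plus compound (high final 46 uM, […]) for 24 h.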

[2] = target: Protein phosphatase 1D (Homo sapiens) (UniProt O15297); assay: RapidFire Mass Spectrometry qHTS Assay for Modulators of WT P53-Induced Phosphatase 1 (WIP1) (AID 1347424);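 further: amount of dephosphorylated VEPPL-S-QETFS peptide product formed by WIP1; series mostly up to about 63 µM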
How it was run: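 Mass-spectrometric measurement of dephosphorylated peptide after a 5 min room-temperature reaction of 10 nM WIP1 with 2 uM phosphopeptide, following 1 h compound preincubation in 30 mM MgCl2 buffer.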

[3] = target: Protein phosphatase 1D (Homo sapiens) (UniProt O15297); assay: Rhodamine-PBP qHTS Assay for Modulators of WT P53-Induced Phosphatase 1 (WIP1) (AID 1347425)
How it was run: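 The read-out is the change in Rhodamine-PBP fluorescence (f1 - f0, ex 525/em 598 nm) as Pi is released, read each minute for 11 min. Final reaction: 5 nM WIP1, 10 uM phosphopeptide VEPPL-pS-QETFS, 10 uM Rh-PBP, 50 mM Tris-HCl pH 7.5, 30 mM MgCl2. Compound was preincubated with enzyme for 1 hour at room temperature.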

[4] = Primary qHTS for inhibitors of La Crosse Virus (LACV) - induced cell death in SH-SY5Y cells (AID 1508616);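 further: top concentration of the series differs between compounds; higher means more rescue of cells from virus-induced death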
How it was run: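 Cytopathicity rescue screen: compounds pinned onto SH-SY5Y cells, which are then infected with LACV (MOI 0.01) and held 6 days at 37C. Percent activity is scaled between infected DMSO control and uninfected DMSO control.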

[5] = target: Calcium and integrin-binding protein 1 (Homo sapiens) (UniProt Q99828); assay: Primary qHTS for Identification of Calcium Integrin Binding Protein 1 (CIB1) Competitor (AID 1508620);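 further: GST tagged CIB1 binding a fluorescein labelled alphaIIb integrin peptide tracer; top concentration of the series differs between compounds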
How it was run: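 Fluorescence polarization competition: CIB1-GST (1 uM final) preincubated with compound 15 min at room temperature, then FITC-labeled alphaIIb peptide (100 nM final) added for another 15 min. Polarization read at Ex 480/Em 540.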

[6] = Primary qHTS for small molecule stabilizers of the endoplasmic reticulum resident proteome: Secreted ER Calcium Modulated Protein (SERCaMP) assay (AID 1508630)
How it was run: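 The SH-SY5Y reporter protocol was run at 3 concentrations up to 38.3 uM (primary) or 11 concentrations (follow-up): 16 h compound, 100 nM thapsigargin for 4 h, then extracellular luciferase luminescence.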

[7] = A High-Content qHTS Against Drug Library for the Identification of Small Molecules that Inhibit DYT1 Early Onset Primary Dystonia-Associated Cell Pathology (AID 1645839; calls by dose curve; further: series mostly up to about 46 µM)
How it was run: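 Induced EGFP-delE TorsinA cells are imaged after 48 h of compound treatment. Punctate fusion-protein distribution gives the %pathology value, while nuclei counts flag toxicity. Wild-type EGFP-hTOR1A cells define the normal pattern.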

[8] = target: Cytochrome P450 2D6 (Homo sapiens) (UniProt P10635); assay: Cytochrome P450 family 2 subfamily D member 6 (CYP2D6) small molecule antagonists: luciferase biochemical (cell-free) qHTS assay (AID 1645840; active means well fitted curve in the direction sought with a large enough effect in the repeat runs; an effect the other way counts as inactive or inconclusive; further: nearly all actives have a fitted effect of over 55% in size; further: potency means the concentration at half of the fitted maximal effect)
How it was run: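 P450-Glo CYP2D6 system: proluciferin substrate converted by enzyme to luciferin, read by luminescence proportional to activity. Enzyme-substrate mix with compound 10 min at room temperature, then NADPH regeneration 1 h before detection reagent.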

[9] = target: Cytochrome P450 2C9 (Homo sapiens) (UniProt P11712); assay: Cytochrome P450 family 2 subfamily C member 9 (CYP2C9) small molecule antagonists: luciferase biochemical (cell-free) qHTS assay (AID 1645842; active means well fitted curve in the direction sought with a large enough effect in the repeat runs; an effect the other way counts as inactive or inconclusive; further: nearly all actives have a fitted effect of over 55% in size; further: potency means the concentration at half of the fitted maximal effect)
How it was run: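 P450-Glo CYP2C9 system: proluciferin substrate with enzyme in mix containing 0.4% BSA, 10 min at room temperature, then NADPH regeneration solution added and incubated 1 h at 37C. Detection reagent stopped reaction; luminescence read after 20 min as RLU.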

[10] = Cell Viability qHTS for small molecule stabilizers of the endoplasmic reticulum resident proteome (AID 1508629); conditions: cell viability counter-screen, 100 nM thapsigargin for final 4 h;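 further: human SH-SY5Y neuroblastoma cells carrying the GLuc-SERCaMP reporter; compound exposure about 46 h in total before the viability read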
[11] = target: Cytochrome P450 3A4 (Homo sapiens) (UniProt P08684); assay: Cytochrome P450 family 3 subfamily A member 4 (CYP3A4) small molecule antagonists: luciferase qHTS assay (AID 1645841; active means well fitted curve in the direction sought with a large enough effect in the repeat runs; an effect the other way counts as inactive or inconclusive; further: nearly all actives have a fitted effect of over 45% in size)
How it was run: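 P450-Glo CYP3A4 enzyme with proluciferin substrate was preincubated with DMSO-dissolved compounds for 10 min at room temperature. NADPH regeneration solution started a 1 h reaction. Detection reagent stopped it, and luminescence was read after 20 min.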

Chain of Protein phosphatase 1D (Homo sapiens) (O15297 whole entry, looked up): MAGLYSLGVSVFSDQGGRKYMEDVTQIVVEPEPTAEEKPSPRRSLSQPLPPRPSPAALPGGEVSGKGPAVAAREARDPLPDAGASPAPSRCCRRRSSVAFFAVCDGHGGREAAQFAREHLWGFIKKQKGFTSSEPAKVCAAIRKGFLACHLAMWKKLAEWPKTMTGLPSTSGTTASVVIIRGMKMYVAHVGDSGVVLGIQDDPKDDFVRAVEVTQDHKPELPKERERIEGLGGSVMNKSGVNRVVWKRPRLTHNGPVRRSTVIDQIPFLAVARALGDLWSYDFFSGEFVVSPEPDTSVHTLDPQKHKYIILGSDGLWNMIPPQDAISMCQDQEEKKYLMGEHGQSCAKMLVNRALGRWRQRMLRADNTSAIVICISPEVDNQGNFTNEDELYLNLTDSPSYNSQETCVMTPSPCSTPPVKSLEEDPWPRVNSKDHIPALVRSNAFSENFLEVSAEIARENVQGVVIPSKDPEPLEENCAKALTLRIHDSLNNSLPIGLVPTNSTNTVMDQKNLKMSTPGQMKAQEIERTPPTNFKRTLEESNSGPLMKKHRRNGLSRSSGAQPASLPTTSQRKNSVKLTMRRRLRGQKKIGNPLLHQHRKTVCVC
Chain of Calcium and integrin-binding protein 1 (Homo sapiens) (Q99828 whole entry, looked up): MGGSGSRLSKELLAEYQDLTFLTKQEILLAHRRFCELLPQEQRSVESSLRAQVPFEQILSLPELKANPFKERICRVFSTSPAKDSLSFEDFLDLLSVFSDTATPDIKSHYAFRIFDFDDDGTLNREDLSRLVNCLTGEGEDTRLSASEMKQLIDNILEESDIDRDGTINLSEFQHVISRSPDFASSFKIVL
Chain of Cytochrome P450 3A4 (Homo sapiens) (P08684 whole entry, looked up): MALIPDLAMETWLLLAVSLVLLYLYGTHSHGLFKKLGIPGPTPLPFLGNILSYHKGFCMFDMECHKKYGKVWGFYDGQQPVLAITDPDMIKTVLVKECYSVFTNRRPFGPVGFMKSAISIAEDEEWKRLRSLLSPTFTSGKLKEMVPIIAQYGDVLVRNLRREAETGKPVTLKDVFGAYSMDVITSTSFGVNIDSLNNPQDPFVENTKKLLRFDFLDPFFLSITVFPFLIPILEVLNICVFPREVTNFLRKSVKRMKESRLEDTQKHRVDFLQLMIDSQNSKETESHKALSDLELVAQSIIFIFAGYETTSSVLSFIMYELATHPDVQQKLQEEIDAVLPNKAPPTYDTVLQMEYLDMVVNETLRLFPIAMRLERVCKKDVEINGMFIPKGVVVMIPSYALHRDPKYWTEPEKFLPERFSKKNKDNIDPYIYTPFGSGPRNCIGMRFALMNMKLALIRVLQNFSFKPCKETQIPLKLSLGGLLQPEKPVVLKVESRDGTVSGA
Chain of Cytochrome P450 2D6 (Homo sapiens) (P10635 whole entry, looked up): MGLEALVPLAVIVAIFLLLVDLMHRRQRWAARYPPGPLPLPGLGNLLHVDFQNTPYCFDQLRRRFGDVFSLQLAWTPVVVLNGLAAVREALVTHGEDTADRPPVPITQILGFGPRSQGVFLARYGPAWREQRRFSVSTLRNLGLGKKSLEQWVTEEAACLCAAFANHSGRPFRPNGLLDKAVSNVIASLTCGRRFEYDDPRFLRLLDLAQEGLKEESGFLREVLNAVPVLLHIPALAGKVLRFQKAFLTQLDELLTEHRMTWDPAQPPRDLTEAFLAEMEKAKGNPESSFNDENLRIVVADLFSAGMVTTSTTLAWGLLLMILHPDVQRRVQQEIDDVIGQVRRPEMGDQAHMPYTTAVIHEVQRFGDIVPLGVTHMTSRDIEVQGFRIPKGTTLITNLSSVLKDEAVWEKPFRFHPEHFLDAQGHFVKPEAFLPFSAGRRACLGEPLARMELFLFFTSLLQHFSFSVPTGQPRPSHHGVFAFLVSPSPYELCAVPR
Chain of Cytochrome P450 2C9 (Homo sapiens) (P11712 whole entry, looked up): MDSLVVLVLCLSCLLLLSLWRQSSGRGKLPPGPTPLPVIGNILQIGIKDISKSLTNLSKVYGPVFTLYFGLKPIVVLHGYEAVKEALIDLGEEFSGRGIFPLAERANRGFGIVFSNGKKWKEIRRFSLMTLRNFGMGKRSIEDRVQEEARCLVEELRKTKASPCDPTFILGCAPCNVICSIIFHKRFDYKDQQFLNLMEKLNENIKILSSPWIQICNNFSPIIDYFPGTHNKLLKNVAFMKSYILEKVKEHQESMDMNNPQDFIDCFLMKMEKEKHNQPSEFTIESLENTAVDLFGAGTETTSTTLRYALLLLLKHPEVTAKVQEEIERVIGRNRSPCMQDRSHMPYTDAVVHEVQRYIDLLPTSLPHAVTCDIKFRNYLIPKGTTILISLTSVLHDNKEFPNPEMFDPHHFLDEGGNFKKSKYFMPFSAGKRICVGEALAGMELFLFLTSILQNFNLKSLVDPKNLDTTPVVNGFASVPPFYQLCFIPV

Row | Structure (SMILES) | Potency [1] | Potency [2] | outcome [3] | outcome [4] | Potency [5] | Potency [6] | Potency [7] | Potency [8] | Potency [9] | max response [10] | Potency [11]
1 | NS(=O)(=O)c1ccc(N2CCCCS2(=O)=O)cc1 | inactive | inactive | inactive | inactive | inactive | inactive | inactive | inactive | inactive | – | –
2 | COC(=O)/C=C(/C)N | inactive | inactive | inactive | inactive | inactive | inactive | inactive | inactive | – | – | –
3 | OC(CCCN1CCCCC1)(c1ccccc1)c1ccccc1 | inactive | inactive | inactive | inactive | inactive | inactive | inactive | 0.138 µM (active) | – | – | –
4 | CC[N+]1(CC)CCC(=C(c2ccccc2)c2ccccc2)C1C (centres undefined) | inactive | inactive | inactive | inactive | inactive | inactive | inactive | 1.74 µM (active) | inactive | – | –
5 | OC1(c2ccccc2)CCNCC1 | inactive | inactive | inactive | inactive | inactive | inactive | inactive | 27.5 µM (active) | inactive | – | –
6 | CCCC(=O)Nc1ccc(O)c(C(C)=O)c1 | inactive | inactive | inactive | inactive | inactive | – | inactive | inactive | inactive | 11.5% | –
7 | CCNC(=O)[C@@H]1CCCN1C(=O)[C@H](CCCN=C(N)N)NC(=O)[C@H](CC(C)C)NC(=O)CNC(=O)[C@H](Cc1ccc(O)cc1)NC(=O)[C@H](CO)NC(=O)[C@H](Cc1c[nH]c2ccccc12)NC(=O)[C@H](Cc1cnc[nH]1)NC(=O)[C@@H]1CCC(=O)N1 ([pGlu]HWSYGLRP-NHEt) | inactive | inactive | inactive | inactive | inactive | inactive | inactive | inactive | inactive | – | –
8 | CC(=O)OCC(=O)Nc1cc(C#N)cc(NC(=O)COC(C)=O)c1Cl | inactive | inactive | inactive | inactive | inactive | inactive | inactive | inactive | inactive | – | inactive
9 | CN1CCN(N)CC1 | inactive | inactive | inactive | inactive | inactive | inactive | inactive | inactive | – | – | –
10 | O=C(O)Cc1ccc(OCCNC[C@H](O)c2ccccc2)cc1 | inactive | inactive | inactive | inactive | inactive | inactive | inactive | inactive | – | – | –
11 | CCCCC(CC)CNC(=O)CC(C)OC(=O)CCC(=O)O (centres undefined) | inactive | inactive | inactive | inactive | inactive | inactive | inactive | – | – | – | –
12 | O=C1CC(c2ccc(Cl)cc2)CC(=O)N1 | inactive | inactive | inactive | inactive | inactive | – | inactive | inactive | inactive | 1.98% | –
13 | COCCOCC(OC)OC | inactive | inactive | inactive | inactive | inactive | inactive | inactive | inactive | inactive | – | inactive
14 | O=C1Cc2cc(Cl)ccc2N1 | inactive | inactive | inactive | inactive | inactive | inactive | inactive | – | – | – | –
15 | CC(C)CCCC(C)NCCC(C)C (centres undefined) | inactive | inactive | inactive | inactive | inactive | inactive | inactive | 0.55 µM (active) | – | – | –
16 | Nc1ccc2c(c1)CN1C(=O)c3ccccc3C1=N2 | inactive | inactive | inactive | inactive | inactive | inactive | inactive | 1.69 µM (active) | 4.25 µM (active) | – | –
17 | Cc1cccc(OCC(O)CNC(C)(C)C)c1C (centres undefined) | inactive | inactive | inactive | inactive | inactive | inactive | inactive | 11 µM (active) | inactive | – | –
18 | CCOC(=O)CN1CCCC1=O | inactive | inactive | inactive | inactive | inactive | inactive | inactive | inactive | inactive | – | inactive
19 | CC[C@@]1(O)C(=O)OCc2c1cc1n(c2=O)Cc2c-1nc1ccccc1c2/C=N/OC(C)(C)C | 745 nM (active) | inactive | inactive | inactive | inactive | inactive | – | – | – | – | –
20 | O=C(OCCN1CCOCC1)c1cccnc1Nc1cccc(C(F)(F)F)c1 | inactive | inactive | inactive | inactive | inactive | inactive | – | – | – | – | –

Row | Structure (SMILES) | Potency [1] | Potency [2] | outcome [3] | outcome [4] | Potency [5] | Potency [6] | Potency [7] | Potency [8] | Potency [9] | max response [10] | Potency [11]
21 | O=C(Oc1ccccc1)c1ccccc1O | inactive | inactive | inactive | inactive | inactive | inactive | inactive | inactive | inactive | – | –
22 | Clc1ccc2c(c1)Nc1ccccc1S2 | inactive | inactive | inactive | inactive | inactive | inactive | inactive | inactive | – | – | –
23 | CCC[C@H](N[C@@H](C)C(=O)N1[C@H](C(=O)O)C[C@@H]2CCCC[C@@H]21)C(=O)OCC | inactive | inactive | inactive | inactive | inactive | inactive | inactive | inactive | inactive | – | –
24 | CN1C(=O)CC(C)(c2ccccc2)C1=O (centres undefined) | inactive | inactive | inactive | inactive | inactive | inactive | inactive | inactive | inactive | – | –
25 | C[C@H](N)C(=O)N[C@@H](C)C(=O)NC1[C@H]2CN(c3nc4c(cc3F)c(=O)c(C(=O)O)cn4-c3ccc(F)cc3F)C[C@@H]12 (some centres undefined) | inactive | inactive | inactive | inactive | inactive | – | – | inactive | inactive | -5.88% | inactive
26 | CC(=O)OCC(=O)[C@@]1(O)CCC2C3CCC4=CC(=O)CC[C@]4(C)C3[C@@H](O)C[C@@]21C (some centres undefined) | inactive | inactive | inactive | inactive | inactive | inactive | inactive | inactive | – | – | –
27 | CC(=O)OCC(=O)[C@@]1(O)[C@H](OC(C)=O)C[C@H]2[C@@H]3CCC4=CC(=O)C=C[C@]4(C)[C@@]3(F)[C@@H](O)C[C@@]21C | inactive | inactive | inactive | inactive | inactive | inactive | inactive | inactive | – | – | –
28 | O=C(O)Cc1ccccc1Oc1ccc(Cl)cc1Cl | inactive | inactive | inactive | inactive | inactive | inactive | inactive | inactive | – | – | –
29 | Cc1ccc(Cl)c(OCC(O)CNC(C)(C)C)c1 (centres undefined) | inactive | inactive | inactive | inactive | inactive | inactive | inactive | 1.74 µM (active) | inactive | – | –
30 | Nc1c[n+](N2CCOCC2)no1 | inactive | inactive | inactive | inactive | inactive | inactive | inactive | inactive | – | – | –
31 | Nc1ncnc2nc[nH]c12 | inactive | inactive | inactive | inactive | inactive | inactive | inactive | inactive | – | – | inactive
32 | C[N+]1(CC2COC(c3ccccc3)(c3ccccc3)O2)CCCCC1 (centres undefined) | inactive | inactive | inactive | inactive | inactive | inactive | inactive | 1.51 µM (active) | inactive | – | –
33 | Nc1ccc([N+](=O)[O-])c(C(F)(F)F)c1 | inactive | inactive | inactive | inactive | inactive | inactive | inactive | inactive | inactive | – | –
34 | O=C(CCCl)NCCc1ccccc1 | inactive | inactive | inactive | inactive | inactive | inactive | inactive | inactive | inactive | – | –
35 | CNC(=O)c1cnn(-c2nc(N)c3ncn([C@@H]4O[C@H](CO)[C@@H](O)[C@H]4O)c3n2)c1 | inactive | inactive | inactive | inactive | inactive | inactive | inactive | inactive | inactive | – | –
36 | O=C(O)c1[nH]n(-c2ccc(S(=O)(=O)O)cc2)c(=O)c1N=Nc1ccc(S(=O)(=O)O)cc1 | inactive | inactive | inactive | inactive | inactive | inactive | inactive | inactive | inactive | – | –
37 | O=C(CO)[C@@H](O)[C@H](O)[C@@H](O)CO | inactive | inactive | inactive | inactive | inactive | inactive | inactive | inactive | inactive | – | –
38 | O=C1[C@@H]2[C@H]3CC[C@H](C3)[C@@H]2C(=O)N1CCCCN1CCN(c2ncccn2)CC1 | inactive | inactive | inactive | inactive | inactive | inactive | inactive | 15.5 µM (active) | inactive | – | –
39 | Cc1cccc(N(C)C(=S)Oc2ccc3c(c2)C2CCC3C2)c1 (centres undefined) | inactive | inactive | inactive | inactive | inactive | inactive | inactive | inactive | 7.76 µM (active) | – | –
